Shown are actives, neighbours in structure and some others; about 9% of the full set was active somewhere.
HPGD block = inhibitors of human 15-hydroxyprostaglandin dehydrogenase (HPGD). actives 4.3% (n = 150,000). Potency, µM, actives largely listed as inhibitors. purified HPGD, NADH fluorescence kinetic, PGE2 substrate. AID 894; active means well fitted inhibition curve with a large enough effect, not every such curve was filed as active; inconclusive means small, poorly fitted or top-dose-only effect, or another doubt; inactive means no such curve, though single readings can be large or run the other way
Target sequence (P15428 whole entry, looked up): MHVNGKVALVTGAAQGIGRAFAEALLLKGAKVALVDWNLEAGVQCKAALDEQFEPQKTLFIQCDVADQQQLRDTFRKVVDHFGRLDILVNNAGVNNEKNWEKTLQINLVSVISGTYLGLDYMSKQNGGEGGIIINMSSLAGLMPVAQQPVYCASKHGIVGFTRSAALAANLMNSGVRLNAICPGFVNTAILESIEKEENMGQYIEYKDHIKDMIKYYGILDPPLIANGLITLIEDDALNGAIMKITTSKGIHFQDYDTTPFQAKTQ
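20 nM HPGD preincubated 15 min at room temperature with compound in 50 mM Tris-HCl pH 8, 0.01% Tween 20. Started with 1 mM NAD+ and 30 uM prostaglandin E2; NADH fluorescence (360/450 nm) read 5 times over 30-s intervals, last minus first.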
LMNA splice mod = modulators of lamin A splicing; HeLa LMNA splicing GFP/RFP minigene ratio, 48 h; Potency, µM (highest dose often 46.1 µM), hits mostly inhibitors; actives 0.01% (n = 200,000); AID 1487; active means well fitted inhibition curve with a large enough effect in the signal ratio, with a control signal flat, not every such curve was filed as active; inconclusive means small, poorly fitted or top-dose-only effect, or effect the other way, or a change in a side signal; the % refers to the signal ratio
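S3 HeLa stable clones carrying a lamin A-EGFP splicing minigene plus DsRed2 were seeded at 600 cells/well in Opti-MEM with 2% FBS, pin-dosed and incubated 48 h at 37°C. Acumen cytometry (488 nm) gave the GFP/RFP total-intensity ratio.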
HTT aggregate = reduces HttQ103-GFP aggregates in PC12 cells; PC12 HttQ103-GFP aggregates, Acumen cytometry, 40 h; Potency, µM (highest dose often 46.1 µM), most hits filed as inhibitors; AID 1688; actives 1.1% (n = 220,000); further: nearly all actives have a fitted effect of over 60% in size
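Multiplexed with ATP-based cell death, this channel scores GFP aggregates in PC12 cells expressing inducible HTTex1-Q103-GFP. Induction used 100 nM tebufenozide; compounds were tested in concentration series.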
ALDH1A1 block = inhibitors of human aldehyde dehydrogenase 1A1 | actives 7.3% (n = 220,000) | AID 1030 | Purified ALDH1A1, NADH fluorescence, propionaldehyde substrate | Potency, µM (top dose mostly 75.3 µM), actives largely listed as inhibitors; active means well fitted inhibition curve with a large enough effect, not every such curve was filed as active; inconclusive means small, poorly fitted or top-dose-only effect, or another doubt; inactive means no such curve, though single readings can be large or run the other way
Target sequence (P00352 whole entry, looked up): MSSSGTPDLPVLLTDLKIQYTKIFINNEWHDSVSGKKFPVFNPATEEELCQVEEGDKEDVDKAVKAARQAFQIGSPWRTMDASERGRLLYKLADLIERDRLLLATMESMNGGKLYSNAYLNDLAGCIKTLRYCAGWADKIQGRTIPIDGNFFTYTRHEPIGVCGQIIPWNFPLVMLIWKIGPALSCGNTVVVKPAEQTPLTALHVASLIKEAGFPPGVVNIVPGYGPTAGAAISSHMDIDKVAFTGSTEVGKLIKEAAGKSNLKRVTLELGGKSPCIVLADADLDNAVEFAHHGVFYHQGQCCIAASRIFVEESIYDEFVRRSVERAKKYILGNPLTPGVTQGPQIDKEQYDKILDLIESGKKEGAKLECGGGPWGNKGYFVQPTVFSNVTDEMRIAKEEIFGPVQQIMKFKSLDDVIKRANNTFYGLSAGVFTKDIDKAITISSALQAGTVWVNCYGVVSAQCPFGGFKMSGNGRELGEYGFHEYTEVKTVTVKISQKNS
HTT cytoprotect = Huntington cell model cytoprotection by ATP luminescence; PC12 HTT-Q103 induced, cytoprotection, ATP luminescence, 40 h; Potency, µM (top dose mostly 56.4 µM), actives largely listed as activators; actives 0.14% (n = 230,000); AID 1471; further: nearly all actives have a fitted effect of over 45% in size
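Huntington model: PC12 line, ecdysone-inducible HTTQ103 exon1–GFP, tebufenozide 100 nM. Test articles in a dose series. Endpoint luminescence from cellular ATP.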
KinaseGlo FLuc = Kinase-Glo luciferase inhibition (counter-screen) | Q27757 | Potency, µM (top dose mostly 38.3 µM), most hits filed as inhibitors | Kinase-Glo luciferase, ATP luminescence, 8 min | actives 0.28% (n = 200,000) | AID 1379; further: nearly all actives have a fitted effect of over 60% in size
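Luminescence was the read-out, taken after 8-minute incubation at ambient temperature. Luciferase turned over luciferin with 10 uM ATP in imidazole pH 7.2 buffer containing KCl, MgCl2, Tween 20 and BSA.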
Each line names hits and unclear results; the compound was inactive in the other large screens; ! = a repeat was not active. Unless noted, the call rests on the fitted dose curve; in most records, active means well fitted curve in the direction sought with a large enough effect; inconclusive means small, poorly fitted or top-dose-only effect, or another doubt; inactive means no such curve, though single readings can be large; an effect the other way counts as inactive or inconclusive.

O=C(N/N=C/c1c(O)ccc2ccccc12)c1cccc(C(F)(F)F)c1	HPGD block inconclusive, LMNA splice mod inconclusive, HTT aggregate 4µM (no result: HTT cytoprotect)
O=C(/C=C/c1ccco1)c1ccc(O)cc1	ALDH1A1 block 15µM (no result: HPGD block, LMNA splice mod)
CC(C)(C)c1ccc(CN(Cc2ccco2)Cc2nnnn2C2CCCC2)cc1	LMNA splice mod inconclusive, HTT aggregate inconclusive, ALDH1A1 block inconclusive
O=C(CN1C(=O)S/C(=C/c2ccncc2)C1=O)N1CCOCC1	ALDH1A1 block 25µM (no result: HTT cytoprotect)
Cc1cc(/C=N/NC(N)=S)c(C)n1-c1ccc(Br)cc1	LMNA splice mod inconclusive, ALDH1A1 block 16µM (no result: HPGD block)
C=CCN=C1NN=C(c2cc(C)n(CC=C)c2C)CS1	ALDH1A1 block inconclusive, KinaseGlo FLuc inconclusive
O=C(NCCc1nc2ccccc2[nH]1)c1ccc([N+](=O)[O-])cc1	none (no result: HPGD block, LMNA splice mod, KinaseGlo FLuc)
CCNC(=O)CSc1ncnc2sccc12	none
CCn1c(/C=C2\C(=O)N(C(C)C)c3ccccc32)nc2ccccc2c1=O	none (no result: HPGD block, LMNA splice mod, ALDH1A1 block, KinaseGlo FLuc)
O=C(COC(=O)c1cc[n+]([O-])cc1)Nc1ccccc1Sc1ccccc1	ALDH1A1 block 11.2µM (no result: HPGD block)
Cc1ccc(-n2c(C)cc(C3=NNC(=NC4CC4)SC3)c2C)cc1C	HPGD block inconclusive, LMNA splice mod inconclusive, HTT aggregate inconclusive, ALDH1A1 block 18.9µM
C(=N\c1nc2ccccc2[nH]1)/c1cccs1	ALDH1A1 block inconclusive, KinaseGlo FLuc inconclusive
CC(=O)OC/C=C(C)/C=C/C=C(C)/C=C/C1=C(C)CCCC1(C)C	ALDH1A1 block 22.4µM! (no result: LMNA splice mod, HTT aggregate)
O=C(CSc1ccc2nnc(-c3ccc(F)cc3)n2n1)N1CCCc2ccccc21	LMNA splice mod inconclusive, ALDH1A1 block 14µM
CCn1c2ccccc2c2cc(NC(=O)c3cc(C)on3)ccc21	none (no result: HPGD block, LMNA splice mod)
Cc1ccc(SCC(=O)N(Cc2nc(-c3ccccc3)no2)C(C)C)cc1	ALDH1A1 block 25µM
COc1cccc(CN2CCNC(=O)C2CC(=O)NCc2cn3ccc(C)cc3n2)c1OC (configuration not stated)	none (no result: HPGD block, LMNA splice mod, ALDH1A1 block, KinaseGlo FLuc)
O=C(Nc1ccccc1)Nc1nnc(-c2ccccc2)s1	none (no result: HPGD block, LMNA splice mod, KinaseGlo FLuc)
O=C(C1=C[C@H](c2ccccc2)C[C@H](OCc2ccc(CO)cc2)O1)N1CCN(Cc2ccccc2)CC1	ALDH1A1 block 14.1µM (no result: HPGD block, LMNA splice mod, KinaseGlo FLuc)
O=C(N/N=C/c1ccccn1)C(O)c1ccccc1 (configuration not stated)	none (no result: HPGD block, LMNA splice mod, ALDH1A1 block, KinaseGlo FLuc)
CCn1c(SCc2nc3sc(C(=O)O)c(C)c3c(=O)[nH]2)nc2ccccc21	HPGD block 15.8µM, ALDH1A1 block inconclusive
CC(C)OCCCNC(=S)Nc1ccc2nc3n(c(=O)c2c1)CCCCC3	none (no result: HPGD block)
Cc1cc[n+](-c2nc3ccccc3nc2[N-]S(=O)(=O)c2ccccc2)cc1	HTT aggregate inconclusive, ALDH1A1 block inconclusive (no result: HPGD block, KinaseGlo FLuc)
CN1CCN(c2ncc3nc(-c4ccccc4)c(=O)n(C)c3n2)CC1	ALDH1A1 block inconclusive (no result: HPGD block, HTT aggregate, KinaseGlo FLuc)
CCN(C(=O)COc1ncnc2sccc12)c1ccccc1	HTT cytoprotect 1µM (no result: HPGD block, LMNA splice mod)
CC(Oc1ccccc1)C(=O)Nc1cccc(F)c1 (configuration not stated)	none
c1cc(C(c2nnnn2C2CCCC2)N2CCOCC2)ccn1 (configuration not stated)	ALDH1A1 block inconclusive
Cc1ccc(Cn2c(Sc3ncccn3)nc3c2c(=O)[nH]c(=O)n3C)cc1	none
COc1cc([N+](=O)[O-])cc(/C=N/NC(=O)C(C)Nc2cccc3ccccc23)c1O (configuration not stated)	LMNA splice mod inconclusive, HTT aggregate 12.6µM
Cc1ccc(CS(=O)(=O)c2ccc(C(=O)N3CCN(c4ccccn4)CC3)cc2[N+](=O)[O-])cc1	LMNA splice mod inconclusive, HTT aggregate inconclusive, ALDH1A1 block inconclusive (no result: HPGD block)
O=C1CC(Sc2ncccn2)C(=O)N1c1ccccc1 (configuration not stated)	ALDH1A1 block 22µM
Cc1ccc(/C(C#N)=C\c2ccc(N3CCOCC3)o2)cc1	HPGD block inconclusive, LMNA splice mod inconclusive, ALDH1A1 block 10µM
CC(=O)Nc1ccc(NC(=O)COC(=O)c2cnccn2)cc1	ALDH1A1 block inconclusive (no result: HPGD block, LMNA splice mod)
CCSc1nc(N2CCOCC2)c2ccccc2n1	none
Cc1ccc(OCc2nnc(SCC(=O)c3ccccc3)n2Cc2ccco2)cc1	LMNA splice mod inconclusive, ALDH1A1 block inconclusive
Fc1ccc(COc2ccccc2C(=S)N2CCCC2)cc1	HPGD block 8.9µM, LMNA splice mod inconclusive, ALDH1A1 block 7.9µM (no result: HTT cytoprotect)
Cc1ccc(OCc2nc(-c3ccccc3)no2)cc1	none (no result: HPGD block, LMNA splice mod, ALDH1A1 block, KinaseGlo FLuc)
Cc1cc(NC(=O)Cn2c(=O)n(Cc3ccccc3)c(=O)c3ccccc32)no1	HPGD block inconclusive, HTT aggregate inconclusive, ALDH1A1 block inconclusive
CCCC1=[N+](CC(=O)c2ccccc2)CCn2c(C)ccc21	HTT aggregate inconclusive
CCOC(=O)N(C)OC(=O)Nc1ccc(Cl)c(Cl)c1	HPGD block inconclusive, ALDH1A1 block 4µM
O=S(=O)(N/N=C/c1c(F)cccc1Cl)c1ccccc1	HTT aggregate inconclusive, ALDH1A1 block 6.3µM
COc1ccc(CNC(=O)COC(=O)C2CC3C=CC2C3)cc1 (configuration not stated)	HPGD block inconclusive, ALDH1A1 block 11µM
O=C(CSc1ncn(-c2ccccc2)n1)Nc1nc2c(s1)CCCC2	HPGD block inconclusive, ALDH1A1 block 28µM
O=C(CSc1ncnc2nc[nH]c12)c1ccc([N+](=O)[O-])cc1	ALDH1A1 block inconclusive (no result: HPGD block, LMNA splice mod, KinaseGlo FLuc)
CC1CC(N(C(=O)C2CC2)c2ccccc2)c2ccccc2N1C(=O)C1CC1 (configuration not stated)	LMNA splice mod inconclusive
COc1cc(NS(=O)(=O)c2ccc(C)cc2)c2ncccc2c1	HPGD block inconclusive, LMNA splice mod inconclusive
O=C(NC1=NCCS1)C1COc2ccccc2O1 (configuration not stated)	KinaseGlo FLuc 7.94µM
COc1ccc(/C=C2\CCn3c2nc2cc(C(=O)O)ccc2c3=O)cc1O	HPGD block 14µM, ALDH1A1 block 22µM
S=c1[nH]nc(-c2ccco2)n1/N=C/C=C/c1ccco1	HPGD block 14.1µM
O=C(N/N=C/c1coc2ccccc2c1=O)c1cccc([N+](=O)[O-])c1	ALDH1A1 block 28µM (no result: HPGD block)
CCN(CC)c1ccc(/C=N/N2CCN(Cc3ccccc3)CC2)cc1	ALDH1A1 block 7.9µM (no result: HPGD block)
Cc1ccc(-c2ccc(/C=N/N3C(=O)C4C5C=CC(CC5)C4C3=O)o2)c([N+](=O)[O-])c1 (configuration not stated)	HPGD block 15.8µM, ALDH1A1 block 0.891µM
COc1ccc(NC(=S)NC(NC(=O)c2ccc(Cl)cc2Cl)C(Cl)(Cl)Cl)c([N+](=O)[O-])c1 (configuration not stated)	LMNA splice mod inconclusive, HTT aggregate inconclusive, ALDH1A1 block 22µM

Bioassay records as filed in PubChem BioAssay.
